# CHX counter = affects cycloheximide protein synthesis inhibition readout, counter-screen; cell reporter, cycloheximide protein synthesis inhibition counterscreen; max response, %; 12% of 300,000 active; in the data active means max response mostly above about 13%, no sharp cut-off; inactive means mostly below about 14%; further: read at 38.3 µM for the half of the compounds with a filed dose; 0% is about no effect
# Lassa entry inh = blocks Lassa virus binding to or entry into cells; Lassa virus pseudotype entry inhibition, cell reporter; Potency, µM (top dose mostly 37.9 µM), without a hit: at the top dose activity change, negative = inhibition, usual class: inhibitors; 1.2% of 300,000 active; AID 540256; calls by dose curve; tested in HEK293 cells; further: potency means the concentration at half of the fitted maximal effect; on the % scale 0 is the no-effect control and ±100 the full control effect; nearly all actives have a fitted effect of over 50% in size
# VACV Venus inh = vaccinia inhibition (Venus reporter) | Vaccinia virus Venus reporter expression, fluorescence | 0.46% of 330,000 active | AID 720580 | Potency, µM (titrated, usually from 36.5 µM), inactives show at the top dose activity change, negative = inhibition, usual class: inhibitors; calls by dose curve; tested in A549 cells; further: potency means the concentration at half of the fitted maximal effect; on the % scale 0 is the no-effect control and ±100 the full control effect; nearly all actives have a fitted effect of over 30% in size
# VACV mCherry inh = vaccinia inhibition (mCherry reporter) | Vaccinia virus mCherry reporter infection, fluorescence | 0.63% of 310,000 active | AID 720579 | Potency, µM (top dose mostly 36.5 µM), inactives show at the top dose activity change, negative = inhibition, most hits filed as inhibitors; calls by dose curve; tested in A549 cells; further: potency means the concentration at half of the fitted maximal effect; on the % scale 0 is the no-effect control and ±100 the full control effect; nearly all actives have a fitted effect of over 35% in size
# Marburg entry inh = blocks Marburg virus binding to or entry into cells; Marburg virus pseudotyped entry inhibition, cell reporter; Potency, µM (doses to about 37.8 µM), for inactives: at the top dose activity change, negative = inhibition, most hits filed as inhibitors; 1.8% of 300,000 active; calls by dose curve; tested in HEK293 cells; further: potency means the concentration at half of the fitted maximal effect; on the % scale 0 is the no-effect control and ±100 the full control effect
# Shiga inhibitor = inhibitors of Shiga toxin in Vero cells; Vero cells, Shiga toxin protein synthesis inhibition reporter; inhibition, % at 38.7 µM; 9.2% of 290,000 active; AID 2315; in the data active means inhibition mostly above about 28%, no sharp cut-off; inactive means mostly below about 43%; further: 0% is about no effect
# An asterisk follows results filed as active; i = inactive; ? = inconclusive; . = not tested or not shown; + = active, no number; ! = not confirmed by another sample; [ ] = another dose, or the depositor's remark. This is one part of a sample in which hits are shown more often than they occur.
SMILES,CHX counter,Lassa entry inh,VACV Venus inh,VACV mCherry inh,Marburg entry inh,Shiga inhibitor
CCN(CC)S(=O)(=O)c1csc(C(=O)OCC(=O)c2ccccc2)c1,33*,-2%,.,.,-13%,41*
CCn1cc(C(=O)NCCCN(CC(C)C)CC(C)C)c(=O)c2cc(S(=O)(=O)N(C)C3CCCCC3)ccc21,13,?,-19%,-26%,-2%[46.1 µM],-4
N/C(=N\OC(=O)Nc1ccccc1)c1cccc(C(F)(F)F)c1,29*,.,.,.,.,43*
CCCCC[C@]12Cc3cc(OC)c(OC)cc3C(O1)c1c(cc(C)n(-c3ccccc3)c1=O)O2,1,.,.,.,.,i
Cn1c(C(=O)N/N=C/c2ccccc2)cc2ccccc21,21*,.,.,.,.,44
COc1ccc(-c2cc(C(=O)Nc3ccccc3SC)no2)cc1,6,1%,.,.,?,33
CC(=O)Nc1ccc(-c2ccnc(-c3ccc(NC(C)=O)cc3)n2)cc1,-3,9%,-8%,-14%,?,23
Cc1ccc(C(c2sc3ncnn3c2O)N2CCCCC2)cc1 (configuration not stated),10*,.,-21%,-4%,.,37*
Cc1ccnc(Nc2nc(-c3sc(C)nc3C)cs2)c1,.,15%[46.1 µM],?,3.5µM*,5.6µM*,.
Cc1ccccc1-c1noc(-c2ccc(N3CCCC3)c([N+](=O)[O-])c2)n1,.,11%[46.1 µM],2%,-5%,5%[46.1 µM],.
CC(CN1CC(=O)NC(=O)C1)N1CC(=O)NC(=O)C1 (configuration not stated),.,.,2%,-9%,.,.
O=C1CCCC(=O)N1c1ccc(Oc2ccc(Cl)cc2)cc1,22*,1%,-10%,i,9%,41*
Cc1cc(C(=O)N/N=C/c2ccc(C)s2)n[nH]1,29,?,-8%,-8%,-3%[46.1 µM],86*
C=CCOc1ccc(/C=N/N2C(=O)C(CC(=O)Nc3ccc(F)cc3F)SC2=NC)cc1 (configuration not stated),21*,?,?,?,?,30*
O=C(CNC(c1ccccc1)c1ccccc1)NCc1ccccc1Cl,-8,.,.,.,.,-18
Cn1c(CNc2ccc(Cl)cc2)nc2ccccc21,31*,?,-29%,.,-18%,110*
Cc1nn2cc(-c3ccc(-c4ccccc4)cc3)nc2s1,26*,11µM*,-14%,.,?,49
Cc1cc(C)c(NC(=O)COCc2cc(-c3cccs3)on2)c(C)c1,.,26%[46.1 µM],-14%,i,.,.
COc1cc(C(=O)Oc2ccccc2/C=N/NC(=O)c2ccc(C)cc2)cc(OC)c1OC,87*,8.9µM*,?,.,?,118*
CN(Cc1cccs1)C(=O)CCCc1c[nH]c2ccccc12,46*,-10%[46.1 µM],-19%,-16%,?,73*
CC(C)c1cc(C(=O)N2CCCC(Nc3ccc(F)cc3)C2)n[nH]1 (configuration not stated),19*,8%,-14%,i,-10%,16
CN1CCCC(C(=O)Nc2cccc(Cl)c2)CC1 (configuration not stated),.,.,1%,i,.,.
CCC(NC(C)C)C(O)c1ccc(O)c(O)c1 (configuration not stated),-2,?,-12%,-13%,-1%,16
COc1cc(/C=C2/CCc3ccccc3C2=O)cc(OC)c1OC,11,?,?,?,11µM*,13
CC(C)Oc1ccc(C(=O)/C(=C\c2cccs2)c2nc3ccccc3o2)cc1,38*,?,5%,-5%,?,+
SMILES,CHX counter,Lassa entry inh,VACV Venus inh,VACV mCherry inh,Marburg entry inh,Shiga inhibitor
CC(C)(C)c1cc(C(=O)N2CCc3ccccc3C2)ccn1,13,.,.,.,.,3
OC1CCCN(CC(O)COc2ccc(-c3ccccc3)cc2)C1 (configuration not stated),23*,14%[46.1 µM],4%,-15%,?,54*
O=C1NC(=O)/C(=C/c2ccc(O)cc2)S1,36*,-13%,-2%,i,9%,75*
COc1cccc(CNc2nccs2)c1O,24*,1%,-5%,i,-9%,.
Cc1csc(NC(=O)CSc2nnc(C)c(=O)n2N)n1,9,-1%[46.1 µM],-5%,i,18%[46.1 µM],-4
COc1ccccc1CNC(=O)CC(c1ccc(C)cc1)N1Cc2ccccc2C1=O (configuration not stated),.,-21%[46.1 µM],-10%,-7%,.,.
Cc1ccc(/C(=C\CN2CCCC2)c2ccccn2)cc1,-2,?,-14%,-4%,11µM*,-6
CCn1c2ccccc2c2cc(NC(=O)c3ccco3)ccc21,18*,?,?,?,-14%,41
C=Cc1ccc(Cn2c(SCC(=O)N3CCN(c4ccc(F)cc4)CC3)nc3ccccc32)cc1,.,.,-15%,-13%,4%[46.1 µM],.
O=C(NCc1ccccc1)c1ccc(Cl)cc1[N+](=O)[O-],-2,0%,2%,-5%,-1%,6
O=C(Cn1nnc2ccccc21)c1ccc(Br)cc1,35*,22%,7%,i,?,48*
Cc1ccc(C(=O)/C=C/N(C)C)o1,16,-1%[46.1 µM],-3%,-3%,6%[46.1 µM],26
C/C(=N/NC(=O)c1cc(-c2ccc(Cl)s2)[nH]n1)c1ccco1,18,8%,6%,i,12%[46.1 µM],20
CCc1cccc(C)c1NC(=O)c1cc2ccccc2o1,.,-6%[46.1 µM],-15%,i,.,.
CN(C)c1ccc(CNc2ccc3c(c2)ncn3C)cc1,20*,-28%,.,.,?,18
Cc1ccc(NC(=O)CN2C(=O)NC(C)(c3ccc(Cl)cc3)C2=O)cc1 (configuration not stated),-5,?,-20%,i,-3%[46.1 µM],20
CCCN(CCC)S(=O)(=O)c1ccc2c(c1)N(CC(=O)NCc1ccc(F)cc1Cl)C(=O)CS2,.,-27%[46.1 µM],-9%,-19%,.,.
CNC(=S)N1CCN(c2nc(-c3ccc(F)cc3)cs2)CC1,13*,.,.,.,.,20
CC(=O)c1cccc(NC(=S)N2CCC(Cc3ccccc3)CC2)c1,-3,-9%,-13%,-14%,0%[14.2 µM],28
O=C(Nc1ccc(-c2cc(C(F)(F)F)nn2-c2ccccc2)cc1)c1cccc(F)c1,.,?,?,-9%,?,.
CCOCCCNC(=O)Cn1nc(Cc2ccncc2)c2ccccc2c1=O,-8,26%[46.1 µM],-11%,-3%,3%[46.1 µM],-9
COc1cc2c(=O)n(CCC(=O)NCC3CCCO3)c(=O)n(CC(=O)Nc3ccc(C)cc3C)c2cc1OC (configuration not stated),-6,-19%[46.1 µM],8%,-7%,-5%[46.1 µM],-4
CCOC(=O)c1oc2cccc(OC(C)=O)c2c1C,39*,8%,?,?,23%,68*
Cc1cccc2sc(NC(=O)[C@@H]3CCCN3C(=O)c3cccs3)nc12,0,1%,0%,-11%,?,14
O=C(c1ccc(COc2ccc3c(c2)CCC3)o1)N1CCN(c2ccccc2)CC1,.,?,-7%,-9%,19%,.

# Screening results as filed in PubChem.
